# An excerpt weighted towards active compounds, which were near 18% of everything screened.
# TDP1 cell noCPT = qHTS for Inhibitors of human tyrosyl-DNA phosphodiesterase 1 (TDP1): qHTS in cells in absence of CPT. DT40 Tdp1-/- hTDP1 cells, no CPT, ATP luminescence, 48 h. Potency, µM (highest dose often 46.2 µM), inactives show at the highest dose activity change, negative = growth inhibition, most hits filed as inhibitors. 15% of 420,000 active; further: potency means the concentration at half of the fitted maximal effect; nearly all actives have a fitted effect of over 55% in size
#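 A cellular qHTS used chicken DT40 cells lacking endogenous Tdp1 but carrying stably transfected human TDP1. Compounds were applied without camptothecin, and cell growth kinetics were judged by ATP-dependent luminescence after ≥48 hr.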
# Six1-Eya2 inh = qHTS Assay for Inhibitors of the Six1/Eya2 Interaction; Homeobox protein SIX1 (Homo sapiens) + Protein phosphatase EYA2 (Homo sapiens), …; AlphaScreen GST-Six1/His-Eya2 binding, biochemical; stronger effect = lower value; activity change, % (no concentration beside the values); 0.56% of 360,000 active; AID 651725, 2012; in the data active means activity change below about -65%; inconclusive means mostly about -30% to -63%
#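 Six1/Eya2 binding was read as AlphaScreen signal after compounds were pinned into GST-Six1 plus His-tagged Eya2 (5X stock 250/500 nM) in pH 8.0 Tris/NaCl/TCEP buffer, beads added, then incubated 1 h, 37 C, dark.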
# TDP1 block = qHTS Assay for Inhibitors of Tyrosyl-DNA Phosphodiesterase (TDP1); Tyrosyl-DNA phosphodiesterase 1 (Homo sapiens), Q9NUW8; recombinant TDP1, AlphaScreen DNA substrate cleavage; Potency, µM (series often up to 130 µM), for the others: top-dose activity change, negative = inhibition, actives largely listed as inhibitors; 0.28% of 350,000 active; AID 485290, 2010; further: potency means the concentration at half of the fitted maximal effect; nearly all actives have a fitted effect of over 40% in size
# Target sequence (Q9NUW8 whole entry, looked up): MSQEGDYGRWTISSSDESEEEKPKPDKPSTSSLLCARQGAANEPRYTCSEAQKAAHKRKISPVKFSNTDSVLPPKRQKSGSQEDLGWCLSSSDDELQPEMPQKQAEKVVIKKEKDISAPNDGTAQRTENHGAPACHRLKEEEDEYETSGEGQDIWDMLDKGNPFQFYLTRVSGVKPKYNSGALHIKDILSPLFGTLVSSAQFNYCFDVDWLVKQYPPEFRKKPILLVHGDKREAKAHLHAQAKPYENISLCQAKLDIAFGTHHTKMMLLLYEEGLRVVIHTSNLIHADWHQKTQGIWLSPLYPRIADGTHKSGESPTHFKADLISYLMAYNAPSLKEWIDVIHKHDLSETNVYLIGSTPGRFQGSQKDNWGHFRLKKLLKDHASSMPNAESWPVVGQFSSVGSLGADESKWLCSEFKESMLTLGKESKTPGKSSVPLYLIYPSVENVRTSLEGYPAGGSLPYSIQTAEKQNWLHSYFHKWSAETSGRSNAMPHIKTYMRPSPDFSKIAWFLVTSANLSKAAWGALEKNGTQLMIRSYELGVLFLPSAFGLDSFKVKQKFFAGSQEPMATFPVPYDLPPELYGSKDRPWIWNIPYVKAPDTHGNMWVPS
#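 Here, a 5' biotin and 3' phosphotyrosine-FITC DNA oligonucleotide reports Tdp1 activity: intact substrate bridges AlphaScreen beads, while cleavage leaves a 3' phosphate and drops signal. All incubations at room temperature.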
# IL1B secr inh = qHTS for Inhibitors of Inflammasome Signaling: IL-1-beta AlphaLISA Primary Screen; 4.7% of 360,000 active; THP-1 LPS/ATP IL-1B secretion, AlphaLISA, 16 h; stronger effect = lower value; activity change, % at 57.5 µM; AID 743279, 2014; in the data active means activity change below about -50%; inconclusive means mostly about -30% to -49%
#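 THP-1 cells pretreated 1 hr with compounds (up to 57.5 uM final), then stimulated with LPS (250 ng/mL final) plus ATP (1.25 mM final); secreted IL-1B measured by AlphaLISA after 16 hr, decreased signal indicating inhibition.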
# TDP1 cell CPT = qHTS for Inhibitors of human tyrosyl-DNA phosphodiesterase 1 (TDP1): qHTS in cells in presence of CPT; 12% of 420,000 active; chicken DT40 Tdp1-/-;hTDP1 cells + 20 nM CPT, ATP luminescence, 48 h; AID 686979, 2013; Potency, µM (highest dose often 46.2 µM), inactives show at the highest dose activity change, negative = growth inhibition, actives largely listed as inhibitors; further: potency means the concentration at half of the fitted maximal effect; nearly all actives have a fitted effect of over 55% in size
#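 Cell growth measured by CellTiter-Glo luminescence after a minimum 48 h, 37 C compound exposure with 20 nM CPT in Tdp1-knockout DT40 cells stably expressing hTDP1, seeded 400/well; qHTS titration format.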
# CtBP-E1A inh = qHTS Assay for Inhibitors of the CtBP/E1A Interaction; CtBP / adenovirus E1A interaction (AlphaScreen); AlphaScreen GST-E1A/His-CtBP binding, 1536-well; stronger effect = lower value; activity change, % (test concentration not listed); 0.49% of 340,000 active; in the data active means activity change below about -65%; inconclusive means mostly about -30% to -63%
#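 GST-E1A and His-tagged CtBP (125 nM each as 5X stock) were preincubated with pin-transferred compound for 2 h at 37 °C in the dark, then glutathione donor and nickel acceptor beads were added for 1 h before AlphaScreen reading.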
# * marks the source's active call; other numbers are inactive results; ? = inconclusive; . = no result shown. Unless noted, the call rests on the fitted dose curve; in most records, active means well fitted curve in the direction sought with a large enough effect; inconclusive means small, poorly fitted or top-dose-only effect, or another doubt; inactive means no such curve, though single readings can be large; an effect the other way counts as inactive or inconclusive. On the % scale 0 is the no-effect control and ±100 the full control effect.
SMILES,TDP1 cell noCPT,Six1-Eya2 inh,TDP1 block,IL1B secr inh,TDP1 cell CPT,CtBP-E1A inh
CCc1sc(C(=O)N2CCN(c3ccc(F)cc3)CC2)cc1C,15µM*,0,15%,4,?,-1
CCCCCCn1cc(C(=O)O)c(=O)c2cc(F)c(N3CCN(C)CC3)cc21,18µM*,-8,.,11,16µM*,-2
COc1ccccc1N1CSC2=C(C#N)C(c3ccc(SC)cc3)CC(=O)N2C1 (stereo not given),23µM*,-5,6%,6,?,-3
Cc1onc(-c2ccc3c(c2)OCO3)c1-c1ccc2[nH]ccc2c1,16µM*,-3,.,-57*,18µM*,-2
CCN(CC)C(=O)c1sc(NC(=O)C(C)Sc2nc(-c3ccccc3)cc(C(F)(F)F)n2)c(C(=O)OC)c1C (stereo not given),7.3µM*,.,-3%,.,7.3µM*,.
CC(C)c1ccc(OCc2ccc(C(=O)N3CCN(c4ccccn4)CC3)cc2)cc1,21µM*,-2,6%,-2,?,0
Cc1ccc(-n2c(=O)c3ccc(C(=O)NCc4ccco4)cc3n(Cc3ccc(Cl)cc3)c2=O)cc1,6.5µM*,.,-2%,.,18µM*,.
CC(CNC(=O)c1ccc(CSc2nc3ccncc3n2Cc2cccc(F)c2)cc1)c1ccccc1 (stereo not given),?,.,2%,.,23µM*,.
COc1nc(OC)nc(N2CCC(C(=O)NC3CCCCCC3)CC2)n1,-28%,0,-1%,27,?,0
Cc1cccc(N2CCN(S(=O)(=O)c3c(C)[nH]c(C)c3C(=O)N3CCCCC3)CC2)c1C,?,9,8%,-51*,21µM*,0
O=C(CNC(=O)c1ccco1)N=Nc1c(O)n(CCc2ccccc2)c2ccccc12,3.7µM*,-4,.,128,5.2µM*,1
CCCCn1nnnc1C(c1ccccc1)N1CCN(CC)CC1 (stereo not given),-11%,12,.,34,-22%,3
COc1ccc(-c2cc(C(=O)N/N=C/c3sccc3C)c3ccccc3n2)c(OC)c1,?,-10,6%,-9,?,-6
Cc1ccccc1-n1cc[nH]c1=S,-17%,-8,5%,-6,11%,0
COc1ccc(OC)c(-c2cc(C(=O)N/N=C/c3ccc(F)cc3)c3ccccc3n2)c1,1µM*,-17,.,.,5.2µM*,-7
Cc1cc(O)c(C(c2ccccc2)N2CCN(C)CC2)c(=O)n1Cc1ccco1 (stereo not given),-1%,.,3%,.,7%,.
Cc1ccccc1CNC(=O)Nc1ccc2c(c1)N(C)C(=O)c1ccccc1S2,16µM*,.,9%,.,16µM*,.
CN(C(=O)C1CCOC1)c1nnc(-c2ccncc2)s1 (stereo not given),1%,-4,4%,2,-7%,-3
Cc1ccc(CNC(=O)C2CC(c3ccc([N+](=O)[O-])cc3)=NO2)cc1 (stereo not given),2%,1,5%,5,3%,2
CN1CCC(N2CCN(C3CN(Cc4cn(Cc5ccc(C(F)(F)F)cc5)nn4)S(=O)(=O)C3)CC2)CC1 (stereo not given),-24%,0,.,2,?,5
Cc1ccc(NC(=O)C(=O)NCc2ccc(/C=C(/C#N)C(=O)NCc3cccnc3)o2)cc1C,16µM*,2,3%,0,?,-2
Cc1nc(NC(=O)CCl)sc1C(=O)N(C)C,15µM*,3,1%,-81*,13µM*,.
O=c1[nH]cnc2scc(-c3ccc(F)cc3)c12,?,6,2%,-23,-29%,9
CCCn1c(Nc2nc3ccccc3n2C)nc2ccccc21,?,-1,10%,-99*,-9%,-1
C[C@@]12C(=O)N(c3ccc(Br)cc3)C(=O)N1[C@@H]1c3ccccc3OC[C@@H]1[C@H]2c1ccccc1,18µM*,-13,1%,-2,?,-1
CCCCc1cc(=O)oc2cc(C)cc(OC(C)C(=O)NCc3ccccn3)c12 (stereo not given),?,4,1%,-14,?,3
Cc1ccc(C)c(NC(=S)NCCc2c[nH]c3ccccc23)c1,13µM*,-24,11%,-58*,?,?
CC1=C(C(=O)OC2CCCCC2)C(c2cccc([N+](=O)[O-])c2)NC(=O)N1 (stereo not given),?,-1,.,22,?,.
CCCn1c2ccccc2c2cnn(CC(=O)O)c(=O)c21,-6%,6,.,3,-3%,-1
Cc1ccc(NC(=O)C2CCN(C(=O)c3cnn(-c4ccccc4)c3-n3cccc3)CC2)cc1,13µM*,.,3%,.,?,.

# Bioassay records (PubChem)
